The source made the active and inactive calls. A call without a number means that no potency is given here. Calls follow the shape of the dose curve; as a rule, active = well fitted inhibition curve with a large enough effect; inconclusive = small, poorly fitted or top-dose-only effect; inactive = flat fitted curve, though single readings scatter. Where a SMILES comes first, the peptide text is derived from it. Bridges are numbered along the chain shown (N, C = ends). [ ]: non-standard residue; d: D form. The star is where a group is joined. X1 = CCC(C)C(N)C1=NC(C(=O)*)CS1; dOrn = NCCC[C@@H](N)C(=O)O
Biological target: Luciferin 4-monooxygenase (Photinus pyralis) (UniProt P08659)
Assay: Primary firefly luciferase (FLuc) qHTS assay for identification of artifact compounds. (AID 1845220); also: nearly all actives have a fitted effect of over 60% in size
Conditions: purified firefly luciferase, luminescence, 5 min; series mostly up to 54.1 µM
How it was run: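 Cell-free, 1536-well qHTS. Buffer pH 7.6 with 0.01% Tween-20 and 0.05% BSA; 10 uM D-luciferin, 10 uM ATP; 10 nM P. pyralis luciferase; luminescence after 5 min.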
Potency is read from the fitted curve at half-maximal effect.

Compound	Potency	activity change, negative = inhibition
CC[C@H](C)/C=C(C)/C=C/C(=O)Cc1cc(O)c(C)c(O)c1C=O	inactive	–
CC(=O)N[C@H]1[C@H](O[C@H]2CC[C@@]3(C)C(CC[C@]4(C)C3CC=C3C5CC(C)(C)CC[C@]5(C(=O)O)[C@H](O[C@@H]5O[C@H](CO)[C@@H](O)[C@H](O)[C@H]5O)C[C@]34C)C2(C)C)O[C@H](CO[C@@H]2OC[C@H](O)[C@H](O)[C@H]2O[C@@H]2OC[C@@H](O)[C@H](O)[C@H]2O)[C@@H](O)[C@@H]1O (stereo not given in full)	–	2.58% [at 11.6 µM] (inactive)
CCC(=O)NS(=O)(=O)c1ccc(-c2c(-c3ccccc3)noc2C)cc1	inactive	–
C/C1=C\C[C@H](O[C@@H]2O[C@H](CO)[C@@H](O)[C@H](O)[C@H]2O)/C(C)=C/[C@H]2OC(=O)[C@H](C)[C@@H]2CC1	inactive	–
C=C1CCC2C(C)(COC3OC(COC(=O)CC(=O)O)C(O)C(O)C3O)CCCC2(C)C1CCC1=CCOC1=O (stereo not given)	inactive	–
CC(C)C(=O)O[C@@H]1[C@@H](O)[C@@H](O[C@H]2O[C@H](CO)[C@@H](O)[C@H](O)[C@H]2O)O[C@H](CO)[C@H]1O	inactive	–
COC1CC(=O)C23C(=O)NC(CC(C)C)C2C(C)C(C)=CC3/C=C(\C)CCC1O (stereo not given)	inactive	–
COc1cc(O[C@@H]2O[C@H](CO)[C@@H](O)[C@H](O)[C@H]2O)c(CCC(=O)OC[C@H]2O[C@@H](Oc3cc(OC)c(C4OC(=O)C(C)(O)C4O)cc3CCC(=O)O)[C@H](O)[C@@H](O)[C@@H]2O)cc1C1OC(=O)C(C)(O)C1O (stereo not given in full)	–	1.78% [at 11.6 µM] (inactive)
C=C(C(=O)O)[C@@H]1CC=C2CCC[C@H](C)[C@@]2(C)C1	inactive	–
Nc1ncnc2c1ncn2[C@H]1CCCO1	inactive	–
C/C=C/C=C/C(CC(=O)O)Nc1ccc(C=O)cc1 (stereo not given)	23.9 µM (active)	–
CC1(C)CCCC2(C)C(CO)C3CCC2C31 (stereo not given)	inactive	–
COc1cc(/C=C/C(=O)OC(C)(C)C(OC2OC(CO)C(O)C(O)C2O)C(=O)OCc2ccc(OC3OC(CO)C(O)C(O)C3O)cc2)ccc1O (stereo not given)	inactive	–
CCC(C)C(N)C1=NC(C(=O)N[C@@H](CC(C)C)C(=O)N[C@H](CCC(=O)O)C(=O)N[C@H](C(=O)N[C@H]2CCCCNC(=O)[C@H](CC(N)=O)NC(=O)[C@@H](CC(=O)O)NC(=O)[C@H](Cc3cnc[nH]3)NC(=O)[C@@H](Cc3ccccc3)NC(=O)[C@H]([C@@H](C)CC)NC(=O)[C@@H](CCCN)NC2=O)[C@@H](C)CC)CS1 (stereo not given in full) (X1-L[dE]IK[dOrn]I[dF]H[dD]N; lactam 4-C)	inactive	–
CC(C)(O)C1=CCC23COC(C2)C(O)(C(=O)O)CCC13 (stereo not given)	inactive	–

Source: PubChem BioAssay (NCATS)
